Reference: the supplement of paper PMC6555819

Tests used:
Experiment in all cases: PBM binding z-score (relative to random genomic background probes); higher = stronger binding; sequences stand for … in GC…GCGATTGACAGCGTAGAATGAAGG
[1] = system: FXR:RXRa (NR concentration 270 nM, RXRa partner concentration 90 nM)
Outline: (§1)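 The probes on custom Agilent 4×180K protein-binding microarrays were double-stranded, with 34-nt variable regions bearing direct-repeat seeds, single-nucleotide variants, half-site ablations and random human genomic background sequences. Incubation lasted 1 h with ligand-free nuclear receptor dimers in PBS pH 7.4, 2% milk, 0.02% Triton X-100, 1 mM DTT, 0.2 mg/mL BSA and 0.4 mg/ml salmon testes DNA. Antibodies against each partner (one per run) detected bound dimers, and fluorescence scans were regression-normalized. Binding z-scores take the random background probes as reference.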

[2] = system: LXRa:RXRa (NR concentration 270 nM, RXRa partner concentration 90 nM)
Outline: as §1

[3] = system: LXRa homodimer (NR concentration 270 nM)
Outline: as §1

[4] = system: LXRb:RXRa (NR concentration 270 nM, RXRa partner concentration 90 nM)
Outline: as §1

[5] = system: LXRb homodimer (NR concentration 270 nM)
Outline: as §1

[6] = system: PPARa:RXRa (NR concentration 270 nM, RXRa partner concentration 90 nM)
Outline: as §1

[7] = system: PPARg:RXRa (NR concentration 180 nM, RXRa partner concentration 90 nM)
Outline: as §1

[8] = system: PPARg:RXRa 270nM:90nM, anti-RXR (NR concentration 270 nM, RXRa partner concentration 90 nM)
Outline: as §1

[9] = system: PPARg:RXRa 30nM:10nM, anti-RXR (NR concentration 30 nM, RXRa partner concentration 10 nM)
Outline: as §1

[10] = system: PPARg:RXRa 90nM:30nM, anti-RXR (NR concentration 90 nM, RXRa partner concentration 30 nM)
Outline: as §1

Sequence	PBM binding z-score [1]	PBM binding z-score [2]	PBM binding z-score [3]	PBM binding z-score [4]	PBM binding z-score [5]	PBM binding z-score [6]	PBM binding z-score [7]	PBM binding z-score [8]	PBM binding z-score [9]	PBM binding z-score [10]
CCATACGGGTCACTCCAGGTTATAGCATCGGAGT	4.55	7.37	1.79	5.15	0.265	4.18	3.46	3.28	1.27	2.68
ATACCAAGGTGATCATGAGGTCGTTGATACTAAC	1.75	1.61	0.874	1.38	-0.0501	1.89	0.785	0.728	0.266	0.604
GCTTGTAGATCAAGGTTTAGAAAGACTAAGCTAA	-0.378	-0.689	-0.302	-0.532	-0.671	0.113	1.13	2.05	0.713	2.05
TCTATTAGTTGAAGGGCAGCCGACGAGTCCGTTT	0.906	0.864	0.0935	0.623	0.323	0.856	-0.213	1.78	3.64	2.81
TTACCAAGGTGAGCTTAGGTCGTTGATCCAACTC	0.558	0.409	-0.684	0.122	-1.23	1.05	-0.0698	0.725	-0.0893	0.244
CGTCCAAGGTCATAGGAGGTCAGTGACGACAGAT	7.82	7.6	4.84	6.12	0.978	6.02	5.6	5.9	2.05	4.62
ATCTCTAGGTAAGACTCAGTTGAGTGAAGAACGC	0.19	0.256	-0.143	0.303	0.234	-0.0553	0.0512	0.121	-0.116	-0.195
TCGGGTAGGTTAGTCGGGGCATTCAGCCAACATA	0.578	0.368	0.422	1.38	0.98	1.01	-0.189	0.977	1.92	1.22
AGAATGAGGTTATACGTAGATCAGGGTAGAAAGT	2.27	1.96	0.00674	1.65	0.246	3.21	2.08	2.36	0.669	1.22
TCTAGCAGTCCAGAGGGTCACTCAAGAGGTACGG	0.754	0.962	-0.326	1.19	-1.12	2.06	0.609	1.52	2.05	1.63
TCTTGTAGATCACGCAGGTTAAGAAAGCCTGAGT	0.613	0.539	-0.162	0.551	-0.17	1.09	-0.0924	1.37	2.72	1.89
GCTAGTTGGTCCGTAAAAGGTCACACACCGGTCG	3.14	4.48	3.93	3.92	0.618	4.14	1.33	3.29	0.779	2.39
TCTATTAGTAGAAGGGCAACCGACGAGTCCGTTT	0.288	0.212	0.0189	0.17	-0.103	0.688	0.23	1.93	3.29	2.44
CGGACTAGGTCAGAACAGGACAGTGAAGGATGAT	1.12	0.71	-0.0673	0.176	-0.579	2.36	4.2	3.5	1.01	2.58
TTACCAAGGTGAGCTGAGGGCGTTGATCCAACTC	0.29	-0.133	-0.543	-0.27	-1.16	0.372	-0.203	-0.041	-0.278	-0.0993
AGAATGAGGTTATACGTGGATCAGGGAAGAAAGT	2.49	2.03	0.117	1.91	0.299	3.25	1.82	2.19	0.672	1.49
CCGAGTAGGTTATGGGGCATCCAGGCAACGGTGA	0.103	0.375	-0.312	0.332	-0.509	2.36	3.95	4.52	1.97	4.17
CCTACTGGGCCAAAGTTCATTGATTCCAATGCTC	2.2	3.36	4.36	2.6	0.0133	5.47	10.9	9.53	9.33	11.8
TCTAATAGTTGAAGGGCAACCGACGAGTCCGTTT	0.931	0.943	0.0231	0.595	-0.0774	1.14	0.216	2.02	3.45	2.9

Sequence	PBM binding z-score [1]	PBM binding z-score [2]	PBM binding z-score [3]	PBM binding z-score [4]	PBM binding z-score [5]	PBM binding z-score [6]	PBM binding z-score [7]	PBM binding z-score [8]	PBM binding z-score [9]	PBM binding z-score [10]
AATACTGGGTCACTAGGCCAGAGTAGGTACGAAT	1.9	1.69	0.246	1.5	0.438	4.37	8.02	5.97	3.2	4.75
AGTCAAAGTTCACTCGGTAACGTAAGATTCAGCT	5.02	5.41	3.18	3.38	1.27	4.24	5.6	5.93	2.54	4.94
TCTTGTAGCTCAATAGAGGTTAAGAAAGTGCGCT	0.285	3.13	0.267	1.49	-0.618	1.52	-0.424	0.893	1.96	1.41
GATACAGGGTCGAGGCCAGAGTACGCGTATTGAT	0.882	0.531	-0.581	0.3	-1.21	1.99	1.21	0.874	0.198	0.515
GCGTATAGGTAATACAAGGTGAAAGTCCGATTGT	1.84	2.57	0.196	0.896	-0.616	1.37	0.763	0.855	0.307	0.925
TCAGACAGGTGAAGGTAACCCAGGTACGCAGTCG	1.04	1.3	0.143	0.546	-0.122	1.45	0.909	2.04	3.53	2.77
CCCGAAAGGTCGTGCTCAGGTGAGTATACCAAAC	5.73	4.05	0.438	3.37	0.415	4.94	2.94	3.87	0.899	2.53
ATCTCTAGGGAACCAAGTTCAGTGAATGCCGAAC	-0.221	0.011	0.471	0.284	0.239	0.00792	-0.0553	0.046	0.00419	0.0789
CAAACTAGGTCACGAAAGGTCCAAGTCGAATGAC	4.78	3.96	0.544	2.73	0.334	5.45	8.99	7.44	4.78	7.28
GCAGCCAGGTGAAACGCAGGTAACTCAGGGTGGC	-0.375	-0.533	-0.628	-0.952	-1.52	0.132	0.166	-0.353	-0.793	-0.229
CGTCCAAGGTCAAAGGGCAGTGAAGAGATGACGG	7.23	5.66	1	4.32	0.742	6.15	7.62	7.16	5.08	7.03
TCGTATAGGTAATACAGGTGAAAGTCGGCATCTA	0.718	1.21	0.63	0.967	-0.231	1.75	0.665	1.96	2.76	2.39
TCATATTGGTAAAAGGTGAAAGTCGGTGTGGTAA	1.65	1.92	0.474	2.06	0.291	3.73	3.98	5.67	5.38	6.18
TCTAGCAGGCCAGAGGGTCACACAAGAGGTACGG	1.67	1.66	-0.408	1.83	-1.34	3.11	2.49	3.28	2.36	3.09
TCTATTAGTTGAAGGGCAACAGACGAGTCCGTTT	0.85	0.613	0.367	0.805	0.326	0.993	0.441	2.09	3.73	2.9
CCTAGCTGGCCAGGGTCACTCAAGCATTTCGCTT	1.96	1.65	-0.664	1.94	-1.02	2.99	-0.0183	1.17	-0.834	-0.172
AGAATGAGGTAATTAAGATCAGGGAATTGCGGTC	0.0653	0.204	-0.0232	-0.116	-0.24	0.241	0.544	0.141	-0.00971	-0.0571
CAGCCTAGGTAAGGGCCAGTATAGGAGGAACGTT	-0.618	-0.931	-0.62	-1.05	-1.17	-0.738	-0.026	-0.51	-0.469	-0.635
CTACCAAGGTGAACAAGGACGTTGATTACTATTC	0.78	0.235	0.0356	0.647	-0.411	0.963	0.812	0.636	0.194	0.209
